# ALOX12 inhib: blocks human 12-lipoxygenase activity. hit rate 0.12% among 150,000. purified 12-hLO, xylenol orange hydroperoxide absorbance. P18054. Potency, µM (titrated, usually from 57.1 µM), usual class: inhibitors; further: nearly all actives have a fitted effect of over 55% in size
#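 Hydroperoxide output read as Fe(III)-xylenol orange absorbance, 573-to-405 nm ratio, after 30 min reaction with 40 uM arachidonic acid. Enzyme: 150 nM purified human 12hLO, 15 min compound preincubation; 25 mM Hepes pH 7.0, room temperature.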
# IMPase Li cell: membrane-permeable IMPase blocker, potentiated with lithium; Potency, µM (highest dose often 59.4 µM), most hits filed as inhibitors; CHO-M1 cells, IP1 TR-FRET (IP-One), carbachol + lithium; hit rate 0.35% among 210,000;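 further: IP1 builds up when IMPase is blocked and the TR-FRET signal falls; nearly all actives have a fitted effect of over 50% in size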
#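 Concentration–response in CHO-M1 cells, lithium-potentiated; 30 min at 37C. IP1 detected by competitive TR-FRET after 10 min lysis at RT. Hill-fitted AC50.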
# IMPase inh: membrane-permeable compound that blocks inositol monophosphatase; AID 901; P97697; 120,000 tested, under 10 active; inhibition (IP1 accumulation), % at 46.1 µM; CHO-M1 cells, IP1 accumulation, HTRF TR-FRET ratio; active means well fitted curve in the direction sought with a large enough effect in the signal ratio, not every such curve was filed as active; inconclusive means small, poorly fitted or top-dose-only effect, or a change in a side signal; inactive means no such curve, though single readings can be large or run the other way; the % refers to the signal ratio;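 further: cells stimulated with carbachol in lithium chloride buffer; higher means more IMPase inhibition seen as more IP1 and lower FRET ratio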
# Target sequence (P97697 whole entry, looked up): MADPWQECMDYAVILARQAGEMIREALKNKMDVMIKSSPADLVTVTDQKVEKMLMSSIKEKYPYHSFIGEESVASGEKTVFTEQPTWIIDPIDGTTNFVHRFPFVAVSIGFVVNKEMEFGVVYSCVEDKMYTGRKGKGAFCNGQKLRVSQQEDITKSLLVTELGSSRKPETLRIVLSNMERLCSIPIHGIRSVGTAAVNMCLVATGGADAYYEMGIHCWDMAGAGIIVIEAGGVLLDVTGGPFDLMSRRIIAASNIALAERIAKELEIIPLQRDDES
#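 CHO-M1 cells (CHO stably expressing M1 receptor), compound up to 46 uM final, stimulated with carbachol (50 uM as added) in buffer with 50mM LiCl, pH 7.4, 30 min at 37C. Cytosolic IP1 read by TR-FRET; AC50 from Hill fits.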
# PNC assembly inh: inhibitors of perinucleolar compartment assembly; PC3M PTB-GFP, PNC prevalence imaging, 16 h; active compounds read low; activity change (PNC), negative = inhibition, % at 10 µM; hit rate 3.1% among 140,000; AID 2417;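 active means readout at or below -70, meaning at least 70% loss of cells showing the perinucleolar compartment, a nuclear body marking cancer cells; inconclusive means readout between -30 and a set limit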
#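 Read-out is percentage of cells bearing a perinucleolar compartment, from automated 20x imaging of fixed, Hoechst-stained PC3M PTB-GFP cells. Cells were seeded 4 h, then exposed 16 h to compound (23 nl of library stock) in duplicate plates.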
# HPGD inh: inhibitors of human 15-hydroxyprostaglandin dehydrogenase (HPGD) | P15428 | purified HPGD, NADH fluorescence kinetic, PGE2 substrate | Potency, µM, most hits filed as inhibitors | hit rate 4.3% among 150,000 | AID 894; active means well fitted inhibition curve with a large enough effect, not every such curve was filed as active; inconclusive means small, poorly fitted or top-dose-only effect, or another doubt; inactive means no such curve, though single readings can be large or run the other way
#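 20 nM HPGD preincubated 15 min at room temperature with compound in 50 mM Tris-HCl pH 8, 0.01% Tween 20. Started with 1 mM NAD+ and 30 uM prostaglandin E2; NADH fluorescence (360/450 nm) read 5 times over 30-s intervals, last minus first.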
# ALDH1A1 inh: ALDH1A1 (human) enzyme inhibition. P00352. Purified ALDH1A1, NADH fluorescence, propionaldehyde substrate. Potency, µM (doses to about 75.3 µM), actives largely listed as inhibitors. hit rate 7.3% among 220,000; active means well fitted inhibition curve with a large enough effect, not every such curve was filed as active; inconclusive means small, poorly fitted or top-dose-only effect, or another doubt; inactive means no such curve, though single readings can be large or run the other way
# Target sequence (P00352 whole entry, looked up): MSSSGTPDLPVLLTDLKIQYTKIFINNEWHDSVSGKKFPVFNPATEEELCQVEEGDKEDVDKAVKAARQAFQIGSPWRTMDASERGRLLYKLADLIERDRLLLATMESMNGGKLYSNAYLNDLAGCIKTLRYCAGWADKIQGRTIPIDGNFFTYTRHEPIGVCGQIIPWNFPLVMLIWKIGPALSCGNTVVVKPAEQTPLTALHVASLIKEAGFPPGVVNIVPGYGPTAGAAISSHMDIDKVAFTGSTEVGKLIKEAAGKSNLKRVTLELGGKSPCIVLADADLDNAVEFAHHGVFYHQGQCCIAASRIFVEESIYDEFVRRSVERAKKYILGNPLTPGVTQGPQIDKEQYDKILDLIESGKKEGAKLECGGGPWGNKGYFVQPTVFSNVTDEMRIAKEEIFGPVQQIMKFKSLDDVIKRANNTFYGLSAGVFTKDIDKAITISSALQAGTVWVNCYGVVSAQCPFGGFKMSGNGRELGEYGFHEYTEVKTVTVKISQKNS
# A number is an active result; 0 = inactive; ? = inconclusive; - = not tested or not shown; [ ] = dose if it differs, or a comment. The list is not random: actives were taken first. Their share in the collection is about 11%. Unless noted, the call rests on the fitted dose curve; in most records, active means well fitted curve in the direction sought with a large enough effect; inconclusive means small, poorly fitted or top-dose-only effect, or another doubt; inactive means no such curve, though single readings can be large; an effect the other way counts as inactive or inconclusive.
SMILES,ALOX12 inhib,IMPase Li cell,IMPase inh,PNC assembly inh,HPGD inh,ALDH1A1 inh
CCCCN1C(=O)C(O)(CC(=O)c2ccc(CC)cc2)c2cc(Br)ccc21 (stereo unspecified),-,-,0,-,-,-
Cc1ccc(P(=Nc2ccccc2)(N2CCOCC2)N2CCOCC2)o1,0,0,0,-92,0,0
O=C1C2CCCCC2C(=O)N1c1ccc(NC2CCCCC2)c([N+](=O)[O-])c1 (stereo unspecified),0,0,-,0,0,10µM
CCCCOc1ccc(C(=O)NC)cc1,0,0,0,0,0,0
O=C(O)c1ccccc1C(=O)Nc1ccccn1,0,0,0,0,0,0
O=C(CN1CCN(CC(=O)c2ccc(F)cc2)CC1)Nc1ccccc1Cl,0,0,0,0,?,2.24µM
CCCOc1cccc(C(=O)Nc2ccc(-c3nc4ccccc4s3)c(Cl)c2)c1,-,-,0,-,-,-
Cc1ccc2nc(-c3cccs3)c(Nc3ccc4c(c3)OCCO4)n2c1,-,-,0,-,-,-
Cc1sc2nc(COC(=O)c3c(F)cccc3F)[nH]c(=O)c2c1C,-,0,-,-,-,0
Cc1ccccc1-c1nc(CN2CCCC(C(=O)NCCCN3CCOCC3)C2)c(C)o1 (stereo unspecified),0,0,0,0,0,0
CCC(=O)Nc1cccc(Br)c1,0,0,0,-116,0,0
N=c1c2c(n(Cc3ccc(Cl)c(Cl)c3)c3c1CCC3)CCCC2,0,-,0,0,-,0
Cc1cc(CN(C)C(=O)CC2C(=O)NCCN2Cc2c(F)cccc2Cl)n[nH]1 (stereo unspecified),-,0,-,-,-,15.8µM
COCCn1c(=S)[nH]c2cc(C(=O)NCCCN3CCOCC3)ccc2c1=O,0,0,0,0,0,16µM
O=C(NC(=S)NCCO)c1sc2ccccc2c1Cl,-,0,-,-,-,?
CC(C)(C)c1ccc(OCC(=O)NC(Cc2c[nH]c3ccccc23)C(=O)O)cc1 (stereo unspecified),-,-,0,-,-,-
O=C(COC(=O)c1ccc([N+](=O)[O-])o1)Nc1nc2ccccc2s1,-,-,-,-,-,31.6µM
Oc1ccc(NCc2ccccc2OCc2ccccc2)cc1,0,0,0,0,14µM,5.6µM
Cc1cccc(C(=O)Nc2sc3c(c2C(=O)N2CCCCC2)CCC(C)C3)c1 (stereo unspecified),-,-,0,-,-,-
CCOCc1[nH]c(=S)[nH]c(=O)c1Cc1ccc(OC(C)C)cc1,-,0,-,-,-,12.6µM
Cc1ccc(S(=O)(=O)NCc2ccc(C(=O)N3CCN(Cc4ccccc4)CC3)cc2)cc1,0,0,0,0,0,11µM
CC(CSc1nc2ccccc2s1)Cn1c(N2CCCC2)nc2c1c(=O)[nH]c(=O)n2C (stereo unspecified),0,0,0,0,22µM,0
COc1ccc(CNC(=O)CN(C(=O)c2ccc(CN3CCOCC3)o2)C2CCCC2)cc1,0,0,0[0.369 µM],?,0,11.2µM
O=c1c(O)c(-c2cc(O)c(O)c(O)c2)oc2cc(O)cc(O)c12,?,0,?,-,7.9µM,3.5µM
Cc1ccc(-c2nnc(SCC(=O)N3CCCc4ccccc43)o2)cc1,-,-,0,-,-,-
SMILES,ALOX12 inhib,IMPase Li cell,IMPase inh,PNC assembly inh,HPGD inh,ALDH1A1 inh
O=S(=O)(c1ccc(Cl)c(NC(=S)N/N=C/c2c(F)cccc2F)c1)N1CCOCC1,0,-,0,0,-,0
CC1CCCN(CCC(=O)c2ccc(Br)cc2)C1 (stereo unspecified),0,0,0,0,4µM,0.13µM
O=C(c1cccc(F)c1)N1CCC2(CCCN(c3ccc(-c4ccccc4)cc3)C2)CC1,0,0,-,-,0,0
CCCOc1ccccc1Cn1c(=O)oc2ccc(C)cc21,0,0,0,?,25µM,?
C=CCNc1cnn(CC(C)=O)c(=O)c1Br,0,0,0,0,0,0
COc1ccc(C=O)cc1OS(=O)(=O)c1ccc(NC(C)=O)cc1,0,0,-,0,?,0
COc1ccc(-c2nc3ccccc3n3c(-c4cccc(C)c4)c4c(=O)n(C)c(=O)n(C)c4c23)cc1,-,-,0,-,-,-
O=C(c1cn(-c2ccccc2)nc1-c1cccs1)N1CCOCC1,0,0,0,0,0,0
CSc1ccc(N/N=C(/C#N)S(=O)(=O)C(C)(C)C)cc1,-,0,-,-,-,0
COc1ccccc1N=C1SC(C(=O)Nc2ccc(F)cc2)CC(=O)N1C (stereo unspecified),0,0,0,-100.0,0,0
CN(Cc1cn[nH]c1-c1cc2ccccc2o1)CC1CCOCC1,-,0,-,-,-,0
Cc1ccccc1NC(=O)CSc1nc(N)c(C#N)c(-c2cccs2)c1C#N,0,5µM,?,?,?,?
COc1ccccc1C(=O)NCc1ccc(-c2nc3ccccc3s2)cc1,0,0,-,?,18µM,?
COC(=O)c1ccc(NC(=S)NC(=O)c2c(Cl)cnn2C)cc1,0,0,-,0,0,0
COc1ccccc1NS(=O)(=O)c1ccc(Cl)c(NC(=O)c2sc3cc(Cl)ccc3c2Cl)c1,-,0,-,-,-,0
Cc1cc([N+](=O)[O-])nn1CC(=O)NNC(=S)Nc1ccc([N+](=O)[O-])cc1,0,0,0,0,0,22.4µM
Cc1cc(-c2n[nH]c(=S)n2/N=C/C(Cl)=C/c2ccccc2)n[nH]1,0,0,-,0,6.3µM,?
CCCCN1C(=O)C(O)(CC(=O)c2ccccn2)c2ccccc21 (stereo unspecified),-,0,-,-,-,1µM
Cc1[nH]c(=S)[nH]c(=O)c1Cc1ccccc1,0,0,0,0,0,0
CCCCC1(C)OC(=O)C(=Cc2ccc(N(C)C)cc2)C(=O)O1 (stereo unspecified),0,0,0,0,11µM,1.1µM
CCN(CC)S(=O)(=O)c1ccc(NS(=O)(=O)c2ccc(F)cc2)cc1,0,0,0,0,0,12.6µM
CC1CCc2c(C(=O)NCC3CCCO3)csc2C1 (stereo unspecified),0,?,0,0,7.9µM,?
COc1ccc(/C=C/C2=CC3(C)CC2(C)C(c2ccc(OC)cc2)CC3=O)cc1 (stereo unspecified),-,-,-,-,-,0[13.5 µM]
COC(=O)C1(C)C=CC2(CCCCC2)N1C(=O)c1ccccc1 (stereo unspecified),0,0,-,-,0,0
CC(C)(C)OC(=O)NCCc1nnc(SCc2ccccc2Cl)o1,0,0,0,0,0,0
Clc1ccccc1-c1cncnc1NCc1cccs1,-,0,-,-,-,0
CCOC(=O)c1c(-c2ccncc2)csc1N,0,0,0,?,?,?
O=C(CNC1CCCCC1)NN=C(c1ccccc1)c1ccccc1,-,0,-,-,-,0
O=C(O)CCC(=O)N1CCc2cc(S(=O)(=O)Nc3ccc4c(c3)OCCO4)ccc21,0,0,0,0,25µM,0
N#C/C(=C/c1ccc(O)c(O)c1)C(=O)OC/C=C/c1ccccc1,-,0,-,-,-,4.47µM
